High-throughput results: PubChem BioAssay, Broad Institute
C2C12 statin – protects C2C12 myotubes from simvastatin toxicity | ATP luminescence, 48 h; scaled: DMSO 0, geranylgeraniol control 100 | rescue of ATP level, % at 7.49 µM | 0.78% of 330,000 active | AID 602340;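 active means mean ATP rescue above about 67%, or every replicate alone reaching that limit, limit read from the data, passing the limit was not always enough; inconclusive means no clear call, values can overlap the other calls; inactive means mean under the limit and some replicate under it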;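 further: myotubes were challenged with 10 µM simvastatin during compound exposure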
miR-122 sensor – inhibitors of miR-122 in Huh7 cells | Huh7 miR-122 Renilla luciferase sensor, 48 h; neutral wells = 0, positive control = 100 | activation (reporter increase), % at 12.5 µM | 0.3% of 340,000 active | AID 602342;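 active means mean replicate activation score at least 90 and every replicate individually at or above 90; inconclusive means only one of the two criteria met; inactive means neither criterion met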;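 further: higher luciferase means less miR-122 activity so hits act as miR-122 inhibitors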
DENV2 CPE – protects cells from dengue virus 2 cytopathic effect; DENV2-infected cells, cytopathic effect rescue, plate reader; CPE inhibition, % at 9.99 µM; 1.7% of 350,000 active; in the data active means CPE inhibition above about 20%, passing the limit was not always enough; inconclusive means no clear call, values can overlap the other calls; tested in BHK-21 cells;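 further: 0% = median of neutral control wells and 100% = median of positive control wells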
PGC1a acetyl inh – lowers PGC1a acetylation signal in U2OS cells; inhibition, % at 15.6 µM; 0.17% of 350,000 active; AlphaScreen anti-acetyl-lysine; with virally co-expressed GCN5 acetyltransferase;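 active means every replicate shows inhibition of at least 40%; inconclusive means mean inhibition at least 40% but some replicate below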;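 further: 0% = neutral control wells and 100% = positive control wells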
PvdQ acylase – P. aeruginosa PvdQ acylase inhibition. purified PvdQ acylase, fluorescence plate reader. inhibition, % at 10 µM. 0.063% of 340,000 active. AID 488965; in the data active means inhibition above about 30%, passing the limit was not always enough; inconclusive means no clear call, values can overlap the other calls;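 further: 0% = vehicle neutral wells and 100% = reference inhibitor wells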
* = called active by the depositor; ? = inconclusive; · = no result shown; [ ] = dose if it differs, or a comment. In the library only some 2.2% were active in any assay of this set; here they are far more common.

SMILES | C2C12 statin | miR-122 sensor | DENV2 CPE | PGC1a acetyl inh | PvdQ acylase
O=C(Nc1ccc(Cl)cc1)N[C@@H]1CC[C@H](CCn2cc(C3(O)CCCC3)nn2)O[C@@H]1CO | -2 | -13[16.7 µM] | -1 | -4 | ·
COCC(=O)N(C)C[C@@H]1Oc2ncc(C3=CCCC3)cc2C(=O)N([C@@H](C)CO)C[C@H]1C | 6 | · | 0 | -4 | ·
COc1ccc(NC(=O)Nc2ccc3c(c2)CC(=O)N([C@@H](C)CO)C[C@@H](C)[C@@H](CN(C)C(=O)NC(C)C)O3)cc1 | -37 | 101*[16.7 µM] | -4 | 12 | ·
Cc1cc(C)n2c(NC3CCCCC3)c(-c3ccccn3)nc2n1 | · | · | 29* | · | ·
CO[C@H](CN(C)S(=O)(=O)c1ccc(C)cc1)[C@@H](C)CN(C(=O)Nc1ccccc1F)[C@@H](C)CO | 7 | · | 7 | -1 | ·
CCN1CCN(c2ncnc3c2cnn3-c2ccccc2)CC1 | · | 0 | 4 | 14 | 2
C[C@@H]1CN([C@@H](C)CO)C(=O)c2cc(C#Cc3ccccc3)cnc2O[C@H]1CN(C)C(=O)CN(C)C | · | · | 5 | 3 | ·
COc1ccc(S(=O)(=O)Nc2ccc3c(c2)CC(=O)N([C@@H](C)CO)C[C@@H](C)[C@H](CN(C)Cc2ccc(C(=O)Nc4ccccc4N)cc2)O3)cc1 | -41 | 37[16.7 µM] | 2 | 2 | ·
CCCNC(=O)Nc1ccc2c(c1)C(=O)N(C)C[C@@H](OC)[C@H](C)CN(C)[C@@H](C)CO2 | -9 | -26[16.7 µM] | -1 | 0 | ·
Cc1cccc(C(=O)N2CCC(n3nnc4cc(F)ccc43)CC2)c1 | 134* | 5 | · | 0 | -1
COc1ccc(NC(=O)N(C)C[C@@H]2Oc3ncc(C#CCN(C)C)cc3C(=O)N([C@@H](C)CO)C[C@H]2C)cc1 | 11 | 0[16.7 µM] | 8 | -2 | ·
CC(C)NC(=O)Nc1ccc2c(c1)C(=O)N([C@H](C)CO)C[C@@H](C)[C@H](CN(C)C(=O)Nc1ccc(C(F)(F)F)cc1)OCCCC[C@H](C)O2 | · | 4[16.7 µM] | ? | -2 | ·
O=C(C[C@H]1CC[C@H]2[C@@H](COC[C@@H](O)CN2C(=O)Nc2ccc(Cl)cc2)O1)N1CCCCC1 | -18 | 28[16.7 µM] | 2 | 13 | ·
Cn1cnc(S(=O)(=O)N2CC[C@@H]3[C@H](CO)Nc4ccc(C#Cc5ccc(F)cc5)cc4[C@@H]32)c1 | -48 | -4[16.7 µM] | 27* | 4 | ·
COc1ccc(CN(C)C[C@@H]2Oc3c(NC(=O)Nc4ccc(C(F)(F)F)cc4)cccc3C(=O)N([C@H](C)CO)C[C@H]2C)cc1 | -4 | -9[16.7 µM] | 4 | 1 | ·
C[C@H](NC(=O)C[C@H]1C=C[C@@H](NC(=O)c2cccnc2)[C@@H](CO)O1)c1ccccc1 | 1 | · | ? | 15 | ·
O=C(/C=C/c1cccs1)Nc1ccc(N2CCOCC2)c(S(=O)(=O)Nc2ccccc2Cl)c1 | · | 74 | · | -13 | -4
Cc1onc(-c2ccccc2Cl)c1C(=O)N1CCC(C(N)=O)CC1 | 0 | -2 | -4 | · | 10
O=C(Cn1cnc2c(cnn2-c2ccccc2)c1=O)c1ccc(Cl)cc1 | 143* | -2 | -4 | -2 | -3
CNC(=O)C[C@@H]1CC[C@H]2[C@@H](COC[C@H](O)CN2Cc2ccc(Cl)c(Cl)c2)O1 | 20 | -6[16.7 µM] | 0 | 5 | ·
Cc1ccccc1S(=O)(=O)N1CC[C@@H]2[C@@H](CO)Nc3ccc(-c4ccc(F)cc4)cc3[C@@H]21 | -21 | 157*[16.7 µM] | -14 | 19 | ·
Cc1noc(C)c1NC(=O)N(C)C[C@H]1Oc2c(NS(=O)(=O)c3cn(C)cn3)cccc2C(=O)N([C@@H](C)CO)C[C@@H]1C | 4 | 1[16.7 µM] | 4 | -10 | ·
C[C@@H]1CN([C@@H](C)CO)C(=O)Cc2cc(NS(=O)(=O)c3cn(C)cn3)ccc2O[C@H]1CN(C)Cc1ccccc1 | 1 | 1[16.7 µM] | 25* | · | ·
CCOC(=O)c1cc2ccc(OC)c(OC)c2c(=O)s1 | 116* | -1 | · | -9 | -1
COc1ccc([C@H]2CC(=O)C=C(c3ccc4cc[nH]c4c3)C2)cc1 | -7 | 9 | 66* | 2 | -22
SMILES | C2C12 statin | miR-122 sensor | DENV2 CPE | PGC1a acetyl inh | PvdQ acylase
N#CC(c1ccc(Cl)cc1)c1cccc(Cl)n1 (stereo not given) | 34 | 1 | 4 | 4 | 117*
CCCN(C)C[C@H]1Oc2ncc(C#CC3(O)CCCC3)cc2C(=O)N([C@H](C)CO)C[C@H]1C | 6 | -10[16.7 µM] | 27* | 2 | ·
O=C(C/C=N/OCc1ccc(Cl)cc1)c1cnc(-c2ccccc2)s1 | -2 | 2 | · | 1 | -10
Cc1ccccc1-c1cc(C(=O)NCc2cccc(C(F)(F)F)c2)nn1CC1CC(c2cccc([N+](=O)[O-])c2)=NO1 (stereo not given) | 28 | 8 | 49* | -24 | -15
CSc1ccc(/C=C(/NC(=O)c2ccccc2)C(=O)NCCCn2ccnc2)cc1 | -2 | 113* | 2 | 19 | -19
S=C(NN=C(C1CC1)C1CC1)Nc1ccccc1 | 142* | 3 | · | -21 | -4
COc1ccc(C(=O)Nc2ccc(Nc3ccccc3)cc2)cc1[N+](=O)[O-] | -14 | -25 | 40* | 7 | 2
CCOC(=O)C1CCN(C(=O)c2c(-c3c(Cl)cccc3Cl)noc2C)CC1 | 93* | -1 | · | 0 | 6
